# Results filed as inconclusive are left out. A call without a number means that no potency is given here. Values without a mark were called inactive. Activity calls are given as the source filed them. The call rests on the fitted dose curve; in most records, active means well fitted curve in the direction sought with a large enough effect; inconclusive means small, poorly fitted or top-dose-only effect, or another doubt; inactive means no such curve, though single readings can be large; an effect the other way counts as inactive or inconclusive.
# Assays:
# JEG-3 = assay: Primary qHTS to identify gynecologic anti-cancer compounds using libraries of approved drugs and bioactive compounds (AID 1345084); settings: Gynecologic cancer cell panel viability, ATPlite luminescence, 48 h; series mostly up to 57.5 µM; further: nearly all actives have a fitted effect of over 55% in size
# Outline: (§1)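 In this quantitative HTS, cell killing is estimated from loss of ATP-dependent luciferase light. Cells see five compound concentrations over a 48 h exposure.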
# OV90 = assay: as above; settings: Gynecologic cancer cell panel viability, ATPlite luminescence, 48 h; series mostly up to 57.5 µM
# Outline: as §1
# PA-1 = assay: as above; settings: Gynecologic cancer cell panel viability, ATPlite luminescence, 48 h; series mostly up to 57.5 µM
# Outline: as §1
# SKOV3 = assay: as above; settings: Gynecologic cancer cell panel viability, ATPlite luminescence, 48 h; series mostly up to 57.5 µM
# Outline: as §1
# Tov-21-G = assay: as above; settings: Gynecologic cancer cell panel viability, ATPlite luminescence, 48 h; series mostly up to 57.5 µM
# Outline: as §1
# Tov112D = assay: as above; settings: Gynecologic cancer cell panel viability, ATPlite luminescence, 48 h; series mostly up to 57.5 µM
# Outline: as §1
# [1] = Drug repurposing screens with cells derived from glioblastoma tumor samples (AID 1345199); settings: GBM patient neurospheres viability, ATP luminescence, 48 h; further: nearly all actives have a fitted effect of over 40% in size; further: potency means the concentration at half of the fitted maximal effect
# Outline: (§2)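 Four patient lines of CD133+ GBM neurospheres were screened at several concentrations; hits were retested in those lines plus three slower-growing GBM lines, using 48-hour treatment and ATP-based viability.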
# astro = assay: as above; settings: viability, ATP luminescence, 48 h; series mostly up to 45.9 µM
# Outline: as §2
# [2] = at 45.9 µM (top of the series), tumour line B
# [3] = at 45.9 µM (top of the series), tumour line D
# [4] = at 46.1 µM (top of the series), tumour line C
# [5] = at 46 µM (top of the series), tumour line A
Compound,Potency (JEG-3),Potency (OV90),Potency (PA-1),Potency (SKOV3),Potency (Tov-21-G),Potency (Tov112D),"activity, negative = cell killing [1, 2]","activity, negative = cell killing [1, 3]","activity, negative = cell killing [1, 4]",Potency (astro),Potency ([1]; tumour line A),"activity, negative = cell killing ([1]; at 20 µM (top of the series), tumour line C)","activity, negative = cell killing ([1]; at 21.2 µM (top of the series), tumour line B)","activity, negative = cell killing ([1]; at 21.2 µM (top of the series), tumour line D)","activity, negative = cell killing [1, 5]",Potency ([1]; tumour line D)
CC(C)NCC(O)c1cc(O)cc(O)c1 (stereo not drawn),inactive,inactive,inactive,inactive,inactive,inactive,-18.9%,17.6%,-22.7%,inactive,–,–,–,–,–,–
CC(C)NNC(=O)c1ccncc1,inactive,inactive,inactive,inactive,inactive,inactive,-11.9%,-16.2%,-23.6%,inactive,–,–,–,–,–,–
CC(=O)[C@@]1(O)CC[C@H]2[C@@H]3CCC4=CC(=O)CC[C@]4(C)[C@H]3CC[C@@]21C,inactive,inactive,inactive,inactive,inactive,inactive,-19.9%,-29.7%,-20.5%,inactive,–,–,–,–,–,–
C[N+](C)(C)CCOC(N)=O,inactive,inactive,inactive,inactive,inactive,inactive,-5.35%,-11.4%,-0.881%,inactive,–,–,–,–,–,–
Cc1ccc(/C(=C\CN2CCCC2)c2ccccn2)cc1,inactive,inactive,inactive,inactive,inactive,inactive,-22.4%,-28.9%,0.541%,inactive,17.8 µM (active),–,–,–,–,–
CCN(CC)CCNC(=O)c1cc(S(C)(=O)=O)ccc1OC,inactive,inactive,inactive,inactive,inactive,inactive,–,–,–,inactive,–,-10.9%,-7.73%,-4.2%,–,–
O=C(CCNNC(=O)c1ccncc1)NCc1ccccc1,inactive,inactive,inactive,inactive,inactive,inactive,-4.66%,-5.12%,1.75%,inactive,–,–,–,–,-24.8%,–
CCCN(CCC)CCc1cccc2c1CC(=O)N2,inactive,inactive,inactive,inactive,inactive,inactive,-4.59%,4.33%,2.12%,inactive,–,–,–,–,–,–
O=C(O)CN(CCN(CC(=O)O)CC(=O)O)CCN(CC(=O)O)CC(=O)O,inactive,inactive,inactive,inactive,inactive,inactive,-4.92%,-0.113%,-9.95%,inactive,–,–,–,–,–,–
CCn1ccnc1CC1COc2ccccc2O1 (stereo not drawn),inactive,inactive,inactive,inactive,inactive,inactive,-17.6%,-4.46%,-8.32%,inactive,–,–,–,–,–,–
O=c1[nH]c(=O)n([C@H]2C[C@H](O)[C@@H](CO)O2)cc1Br,inactive,inactive,inactive,inactive,inactive,inactive,-18.1%,7.04%,-12.6%,inactive,–,–,–,–,–,–
C[N+](C)(C)CCOC(=O)CCC(=O)OCC[N+](C)(C)C,inactive,inactive,inactive,inactive,inactive,inactive,5.74%,-9.68%,9.88%,inactive,–,–,–,–,-19.2%,–
CCN(CC)CCOCCOC(=O)C1(c2ccccc2)CCCC1,inactive,inactive,inactive,inactive,inactive,inactive,–,–,-28.4%,35.5 µM (active),2.24 µM (active),–,–,–,–,12.6 µM (active)
C=CCc1ccccc1OCC(O)CNC(C)C (stereo not drawn),inactive,inactive,inactive,inactive,inactive,inactive,-18%,-4.74%,-6.66%,inactive,–,–,–,–,–,–
CCCNC(C)C(=O)Nc1ccccc1C (stereo not drawn),inactive,inactive,inactive,inactive,inactive,inactive,-20%,-8.5%,-15.8%,inactive,–,–,–,–,–,–
Cc1nnc(SCC2=C(C(=O)O)N3C(=O)[C@@H](NC(=O)Cn4cnnn4)[C@H]3SC2)s1,inactive,inactive,inactive,inactive,inactive,inactive,-10.7%,-8.75%,-9.01%,inactive,–,–,–,–,–,–
Cc1nc2c([nH]1)c(=O)n(C)c(=O)n2Cc1ccco1,inactive,inactive,inactive,inactive,inactive,inactive,-4.62%,-3.2%,-11.8%,inactive,–,–,–,–,–,–
O=C1CC2(CCCC2)CC(=O)N1CCCCN1CCN(c2ncccn2)CC1,inactive,inactive,inactive,inactive,inactive,inactive,-25.4%,–,-16.7%,inactive,5.01 µM (active),–,–,–,–,–

# Reference: PubChem BioAssay (NCATS)
